Screens: PubChem, several laboratories
Compounds with a hit are over-represented: about 22% of the library has one in this group of screens.
CYP2C19 inh – inhibitors of human CYP2C19. P33261. CYP2C19 Supersomes, luciferin-H EGE luminescence, 30 min. inhibition, % at 5 µM. 96,000 compounds, 21% hits. AID 778;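 active = CYP2C19 inhibition above a set limit at 5 µM in the primary screen, cut at about 50% in these data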;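 note: plate controls were negative control wells for no effect and 2.5 mM tranylcypromine positive control for full effect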
Target sequence (P33261 whole entry, looked up): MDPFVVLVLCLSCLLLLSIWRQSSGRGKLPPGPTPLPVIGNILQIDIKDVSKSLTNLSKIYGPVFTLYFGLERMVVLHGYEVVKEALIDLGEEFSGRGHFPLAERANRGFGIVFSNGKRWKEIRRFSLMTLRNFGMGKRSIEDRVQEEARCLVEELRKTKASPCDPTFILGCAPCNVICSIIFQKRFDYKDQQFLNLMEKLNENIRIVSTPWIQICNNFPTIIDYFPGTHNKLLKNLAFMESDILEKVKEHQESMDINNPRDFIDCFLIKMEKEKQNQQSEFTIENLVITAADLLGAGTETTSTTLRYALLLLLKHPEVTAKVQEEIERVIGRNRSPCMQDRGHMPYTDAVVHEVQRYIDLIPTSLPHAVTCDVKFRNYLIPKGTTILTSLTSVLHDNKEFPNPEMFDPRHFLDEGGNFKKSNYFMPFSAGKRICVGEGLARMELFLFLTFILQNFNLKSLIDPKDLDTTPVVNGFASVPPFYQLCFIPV
CYP2C9 inhib – blocks human cytochrome P450 2C9; P11712; CYP2C9 Supersomes, luciferin-H conversion, luminescence; inhibition, % at 5 µM; 96,000 compounds, 20% hits;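 active = blocking of liver enzyme CYP2C9 beyond about 50% at 5 µM, limit read from the data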
CYP2C19 act – activators of human cytochrome P450 2C19; P33261; recombinant CYP2C19, luciferin-H EGE luminescence; hits give high values; 0 = fully inhibited enzyme, 1 = untreated enzyme; activation factor at 5 µM; 96,000 tested, under 10 active;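 active = activation factor of at least 2 at 5 µM in the primary screen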;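 note: 0 = wells with 2.5 mM tranylcypromine and 1 = vehicle-only wells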
Measles CPE – protection of cells from measles virus. protection (pct of control), % at 4 µM. Measles virus-infected cells, CPE protection, absorbance. 140,000 compounds, 1.5% hits; in the data active = protection mostly above about 24%, no sharp cut-off; inactive = mostly below about 26%
CYP2C9 activ – activators of human CYP2C9. activation factor at 5 µM. 96,000 compounds, 1.4% hits. P11712. AID 1024. recombinant CYP2C9, luciferin-H conversion, luminescence; hits give high values; factor 1 = untreated enzyme, 0 = blocked;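 active = activation factor of 2 or more for CYP2C9 at a 5 µM dose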;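 note: 0 = sulfaphenazole-blocked wells and 1 = vehicle-only wells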
Active calls of the source: *; · = not tested or not shown.

SMILES	CYP2C19 inh	CYP2C9 inhib	CYP2C19 act	Measles CPE	CYP2C9 activ
Cc1cccc(-c2nnc(N)s2)c1	11.1	-26.3	0.9	35.8*	1.3
CCNC(=O)COc1ccc(C=O)cc1OC	·	·	·	12.9	·
COc1c(F)c(F)c(C(=O)Nc2ccc(N3CCN(C(C)=O)CC3)c(Cl)c2)c(F)c1F	38.1	66.3*	0.6	20.3	0.3
c1ccc(Nc2cc(Nc3ccccc3)[nH]n2)cc1	74.5*	45.2	0.3	10.1	0.5
CCOC(=O)COc1c(OC)cc(Cl)cc1C1Nc2ccccc2C(=O)N1c1cccc(C)c1 (stereo not drawn)	94.6*	94.7*	0.1	2.6	0.1
Cc1[nH]c2ccccc2c1/C=N/Nc1ccc(F)cc1F	·	·	·	14.6	·
Cc1cccc2nc(CSC(=N)N)c(Br)n12	·	·	·	11.5	·
COc1ccc(CNC(=O)C2CCN(c3nc(OC)nc(OC)n3)CC2)cc1	1.1	-48.9	1	15.3	1.5
Cc1nnc(NC(=O)CSc2ncnc3c2cnn3-c2ccccc2C)s1	-18.2	36.8	1.2	13.5	0.6
COc1cc(C2Nc3ccc4ncccc4c3C3=C2C(=O)CC(C)(C)C3)cc(OC)c1O (stereo not drawn)	63.4*	76.0*	0.4	1.3	0.2
CCOC(=O)C1CCN(c2ncnc3c2oc2ccc(Cl)cc23)CC1	80.5*	53.0*	0.2	3.8	0.5
CCOC(=O)C1C(=O)CC(C)(O)C(C(=O)OCC)C1c1ccccc1 (stereo not drawn)	·	·	·	11.3	·
COc1cc(N)ccc1NC(=O)c1cccs1	-16.5	-55.3	1.2	14.4	1.6
CCOc1ccccc1C1C2CCCCC2(O)CCN1C(=O)c1cccs1 (stereo not drawn)	·	·	·	16.4	·
Cc1ccc(N(CC(=O)N2CCn3c2nc2ccccc23)S(=O)(=O)c2c(C)n[nH]c2C)cc1	24.7	63.8*	0.8	9.0	0.4
O=C(Cn1c(C(F)(F)F)nc2ccccc21)Nc1ccccc1N1CCOCC1	37.5	82.4*	0.6	0.7	0.2
O=C(c1ccc(N2CCCC2=O)cc1)N1CCCCCC1	57.6*	1.2	0.4	21.5	1
O=C(c1ccco1)N1CCN(C(=O)c2ccccc2OC(=O)C23CC4CC(CC(C4)C2)C3)CC1	78.7*	65.4*	0.2	6.7	0.3
CCSc1nc(N2CCOCC2)c2c(c1C#N)CCCC2	69.8*	90.8*	0.3	6.0	0.1
COc1ccc(-c2noc(-c3ccccc3F)n2)cc1	10.2	59.0*	0.9	1.9	0.4
CCOc1cc(C(c2c(C)[nH][nH]c2=O)c2c(C)[nH][nH]c2=O)ccc1O	·	·	·	9.5	·
O=C1CCSc2ccc(Cl)cc2N1Cc1cccc(Cl)c1	63.7*	13.6	0.4	10.2	0.9
O=C(OCCN1CCCCC1)c1ccc(O)cc1	-15.4	2.6	1.2	0.8	1
CN(Cc1ccccc1)S(=O)(=O)c1ccc2c(c1)NC(=O)CC(=O)N2	·	·	·	7.3	·
CCOC(=O)c1ccc(-c2c(C(=O)OCC)oc3cc(O)c(CC)cc3c2=O)o1	67.7*	96.8*	0.3	1.2	0
SMILES	CYP2C19 inh	CYP2C9 inhib	CYP2C19 act	Measles CPE	CYP2C9 activ
S=C(c1ccc(N2CCOCC2)cc1)N1CCOCC1	8.7	18.5	0.9	8.7	0.8
COc1ccc(C2C(C(=O)NC(C)C)c3ccccc3C(=O)N2C)cc1OC (stereo not drawn)	-16.2	-9.0	1.2	31.9	1.1
O=C(O)c1ccc(CSc2nnnn2C2CCCCC2)cc1	-3.0	-3.7	1	30.0*	1
CC1=C(C(=O)N2CCc3ccccc32)C2(CCC(C)CC2)OC1=O (stereo not drawn)	30.4	30.1	0.7	3.3	0.7
COC(=O)c1cn(CCOc2ccccc2OC)c2ccccc12	·	·	·	25.6	·
CN(Cc1ccccc1)S(=O)(=O)c1ccc(NC(=O)C2CCCO2)cc1 (stereo not drawn)	12.2	54.6*	0.9	7.9	0.5
COc1ccc(-n2c(Cn3nnc4ccccc43)n[nH]c2=S)cc1	·	·	·	10.4	·
O=C(CCn1c(=O)c2sccc2n(CC(=O)OCc2ccccc2)c1=O)NCc1ccccc1	30.3	61.8*	0.7	8.7	0.4
CCN(CC)CC(O)Cn1c2ccccc2c2ccccc21 (stereo not drawn)	9.1	0.6	0.9	7.0	1
Cc1ccc(OCC(=O)N/N=C\c2cccs2)c([N+](=O)[O-])c1	·	·	·	3.6	·
Cc1ccc(C(=O)N2CCN(C)CC2)cc1S(=O)(=O)N1CCCCC1	9.7	6.7	0.9	8.2	0.9
COc1ccc(S(=O)(=O)Nc2c3ccccc3nc(=O)n2-c2ccccc2)cc1	14.6	15.5	0.9	1.6	0.8
Cc1ccc(-n2c(SCC(=O)Nc3cc(C)on3)nc3c(c2=O)SC(C)C3)cc1 (stereo not drawn)	17.7	33.5	0.8	9.8	0.7
CC(C)OC(=O)c1c(NC(=O)c2cnn3c2NC(c2ccccc2)CC3C(F)(F)F)sc2c1CCCC2 (stereo not drawn)	-1.1	22.7	1	3.8	0.8
COc1ccc(NC(=O)C(CCSC)N2C(=O)c3ccccc3C2=O)cc1 (stereo not drawn)	-37.5	-17.7	1.4	6.7	1.2
O=C(NCCN1C(=O)S/C(=C\c2ccccc2F)C1=O)C1CCN(S(=O)(=O)c2cccs2)CC1	·	·	·	7.7	·
O=C(CCNS(=O)(=O)c1ccc(Cl)cc1)N1CCN(Cc2ccccc2)CC1	·	·	·	15.7	·
CCc1nc(SCC(=O)Nc2ccccc2C(=O)OC)n[nH]1	36.1	-58.7	0.6	12.9	1.6
N#Cc1cc2c(nc1SCC(=O)Nc1sc3c(c1C#N)CCC3)CCCC2	3.3	18.6	1	29.4	0.8
COc1ccc(Br)cc1CNc1ccc(O)cc1	73.0*	30.0	0.3	8.7	0.7
COc1ccccc1-c1c(C(F)(F)F)oc2cc(OC(=O)c3cccc([N+](=O)[O-])c3C)ccc2c1=O	75.6*	73.3*	0.2	6.4	0.3
COc1ccc(NS(=O)(=O)c2ccc(NC(=O)C3CCCO3)cc2)cc1 (stereo not drawn)	68.7*	65.1*	0.3	28.8	0.3
CCOC(=O)C1C(c2cccs2)NC(=O)NC1(O)C(F)(F)F (stereo not drawn)	-0.9	1.1	1	25.4	1
COc1ccc(-c2cc(-c3ccccc3)nc(SCC(=O)Nc3nccs3)c2C#N)cc1	·	·	·	19.1	·
Cc1ncsc1CCSc1n[nH]c(=O)n1-c1ccccc1	40.1	2.1	0.6	2.9	1
SMILES	CYP2C19 inh	CYP2C9 inhib	CYP2C19 act	Measles CPE	CYP2C9 activ
Cn1nc(C(=O)NCc2ccco2)c2ccccc2c1=O	·	·	·	23.8*	·
COc1cccc(C(=O)O/N=C(\N)Cc2ccc(Cl)cc2)c1	·	·	·	5.2	·
CC(C)c1cc(NC(=O)C(C)(C)C)cc(C(C)C)c1O	-7.8	-25.1	1.1	13.6	1.3
Cc1ccn2cc(CCNS(=O)(=O)c3ccc(F)c(C(F)(F)F)c3)nc2c1	48.6	38.3	0.5	4.4	0.6
CCOC(=O)CS(=O)(=O)c1nc(-c2ccccc2)cc(C(F)(F)F)n1	45.1	59.4*	0.5	5.8	0.4
COC(=O)CNC(=O)CN1c2cccc3cccc(c23)S1(=O)=O	13.5	-108.7	0.9	22.9	2.1*
